Measured values from ChEMBL document CHEMBL3988442, “University of Dundee, Small-Polar-MMV Screening Library” (2021).

Legend:
[1] = biological target: T1, Aspartate--tRNA(Asp/Asn) ligase (Mycobacterium tuberculosis (strain ATCC 25618 / H37Rv)) (UniProt P9WFW3); assay: Assay for Asp RNA synthetase-1 from Mycobacterium tuberculosis; type: functional; parameters: scale not given: direction of the effect not stated beside the values; conditions: 30 µM; also: in the data most compounds retested in dose-response had high values
T1 sequence (whole entry): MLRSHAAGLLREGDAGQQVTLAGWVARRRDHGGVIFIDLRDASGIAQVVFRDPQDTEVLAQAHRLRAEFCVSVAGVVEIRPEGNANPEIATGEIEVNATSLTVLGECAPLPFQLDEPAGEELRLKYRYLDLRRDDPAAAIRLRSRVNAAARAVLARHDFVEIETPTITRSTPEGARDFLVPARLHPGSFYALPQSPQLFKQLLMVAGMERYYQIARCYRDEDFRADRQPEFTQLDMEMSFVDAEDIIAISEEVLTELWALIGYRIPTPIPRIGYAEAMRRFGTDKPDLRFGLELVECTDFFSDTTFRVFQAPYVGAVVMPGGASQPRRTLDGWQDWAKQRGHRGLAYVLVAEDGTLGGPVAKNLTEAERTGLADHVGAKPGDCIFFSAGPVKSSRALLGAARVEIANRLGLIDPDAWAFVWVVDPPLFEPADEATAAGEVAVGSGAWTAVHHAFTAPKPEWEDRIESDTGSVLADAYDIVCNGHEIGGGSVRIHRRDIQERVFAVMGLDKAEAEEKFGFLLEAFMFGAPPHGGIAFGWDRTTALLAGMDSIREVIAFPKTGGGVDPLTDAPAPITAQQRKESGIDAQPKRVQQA

[2] = biological target: Shiga toxin 2 (Escherichia coli O157:H7) (UniProt P09385+P09386); assay: E. coli 0.157:H7 Shiga Toxin SOP - stx2 screening assay; type: functional; parameters: scale not given: direction of the effect not stated beside the values; conditions: 30 µM

SMILES | Percent Effect [1] | Percent Effect [2]
Cc1cc(C)n(CC2CN(Cc3nnsc3Cl)CCO2)n1 (configuration not stated) | -1.81% | 31.3%
CCn1ccnc1CN1CCN(C(C)C(=O)NC2CCCCC2)CC1 (configuration not stated) | -1.01% | 22%
CCN1CCC(NC(=O)CN2CCCC2Cn2nc(C)cc2C)CC1 (configuration not stated) | -0.781% | 17.1%
COCCNC(=O)C1(c2ccccc2C)CCOCC1 | -1.82% | 19.2%
Cc1cccc(Nc2nccnc2C2CCCN2CC(=O)N(C)C)n1 (configuration not stated) | -7.13% | -29.9%
Cn1cc(N2CC3(CCN(Cc4cccs4)CC3)OCC2=O)cn1 | -0.729% | -20.1%
CC(C)C(NC(=O)N1CCN(c2ccc(Cl)cc2)CC1)C(=O)NC1CC1 (configuration not stated) | -3.72% | 7.46%
O=C1CC(c2ccccc2F)c2c(n3ccsc3nc2=O)N1 (configuration not stated) | 1.48% | -23%
O=C(NCC(F)F)N1CCC(n2ccc(C(F)(F)F)n2)CC1 | -6.76% | -7.64%
Cc1nn(C)c(N(C)C)c1CNCc1cccnc1 | -1.51% | -13%
CC1(NC(=O)Cc2csc(C(C)(C)C)n2)CCS(=O)(=O)C1 (configuration not stated) | -6.9% | -10.1%
Cc1cc(C(=O)N2C[C@@H]3COC[C@]3(COCc3cccnc3)C2)no1 | 0.918% | -6.54%
COCc1cccc(CNCc2c(C)nn(C)c2N(C)C)c1 | 6.21% | 1.1%
CC(=O)N(Cc1noc(C)n1)C1CCN(Cc2ccncc2Cl)C1 (configuration not stated) | 1.27% | -3.88%
O=C(NCC1CCOC1)c1ccc(OCC(F)(F)F)nc1 (configuration not stated) | -2.12% | -17.6%
COCC(=O)N1CCCC1c1cc(Nc2nnc(C)s2)nc(C)n1 (configuration not stated) | -3.43% | -14.2%
CCCOCCCNc1nccc(-c2cn(C)nc2C)n1 | -3.96% | 18.1%
Cn1cc(C2CCCN2C(=O)c2ccc(Br)o2)cn1 (configuration not stated) | -1.8% | 28.5%
O=C(c1cc(COc2ccc3c(c2)OCO3)[nH]n1)N1CCCC1 | 0.912% | -23.7%
CC(C)c1nc(C2CCCN2Cc2ccno2)no1 (configuration not stated) | 1.46% | 1.7%
CC(C)c1nc(CN(C)C2CCN(CC(F)(F)F)C2)no1 (configuration not stated) | 8.54% | -4.21%
CCOCCCNC(=O)c1ccccc1S(C)(=O)=O | -2.28% | 0.226%
Cc1ccc(CN2CC[C@H]3OCC[C@@H](C(=O)NC4CC4)[C@@H]3C2)o1 | 4.6% | -6.37%

SMILES | Percent Effect [1] | Percent Effect [2]
COC(=O)CC(c1cnn(C)c1)c1oc(C)cc(=O)c1O (configuration not stated) | -0.166% | -13.2%
CC(=O)Nc1nc(C(=O)N2CCCC2Cn2cc(C)cn2)cs1 (configuration not stated) | -1.84% | 20.3%
CCc1nc(NCCCn2cccn2)c2c(n1)c(C)nn2C | -0.755% | -14.3%
CCOCCC(=O)N1CCCN(Cc2csc(CC)n2)CC1 | -0.742% | -4.81%
CC(=O)N1[C@@H](C(=O)NCC2CC2)C[C@@H]2CN(Cc3ccco3)C[C@@H]21 | 0.523% | -11.8%
COCCNC(=O)[C@H]1CN(Cc2nccs2)C[C@H]2OCC[C@@H]12 | -4.08% | 1.98%
CC(=O)c1ccc(C(=O)NCCCOC(C)c2ccccc2)s1 (configuration not stated) | -4.7% | -71.8%
O=C(NC1CC1)[C@@H]1CCO[C@@H]2CCN(C3CCOCC3)C[C@@H]21 | -3.45% | -22%
Cc1ccc(C(C)NC(=O)Nc2ccccc2CN2CCOCC2)o1 (configuration not stated) | -6.02% | 17.3%
CCCN1CCN(C(=O)C(C)n2cc(Br)cn2)CC1 (configuration not stated) | 5.74% | -31.6%
CCN(Cc1ccc2c(c1)OCO2)Cc1nc(C)no1 | 4.08% | 23.9%
Cc1cc(C[C@@H]2COC[C@@H]2NC(=O)Cn2c(=O)oc3ccccc32)on1 | -0.0288% | -25.4%
O=C(CN1CCN(CC(O)C2CC2)CC1)NCc1ccc(F)cc1 (configuration not stated) | -0.889% | -4.46%
CC(C)(NCC(=O)NCCC#N)c1ccc2c(c1)OCCO2 | 11.1% | 14.2%
Cc1cccnc1NC(=O)C(C)Cn1nc(C(F)(F)F)cc1C (configuration not stated) | -2.9% | -1.69%
O=C(c1cnc(-c2cccs2)s1)N1CCCC(n2cccn2)C1 (configuration not stated) | 2.29% | 17.4%
CNc1cc(C2CCCN2Cc2ccccc2OCC(=O)O)ccn1 (configuration not stated) | 5.46% | 4.73%
COc1ccc(CN2CCC[C@@H]3CN(C(=O)c4ccco4)C[C@@H]32)cc1 | 5.87% | 0.332%
COc1ccc(CN2C[C@@H](OCc3ccccn3)[C@H]3COC[C@H]32)cc1 | 3.47% | 12.7%
Cc1nc(C(=O)N2CCCC(c3cccc(-n4ccnc4)n3)C2)co1 (configuration not stated) | -0.67% | 3.79%
c1csc(CN2C[C@@H]3OCCN(CC4CCCO4)[C@@H]3C2)c1 (some centres not stated) | -2.14% | 7.71%
Cc1noc(C2CCN(C(=O)CN(C)c3ccc(Cl)cn3)CC2)n1 | -1.59% | -21.6%
COc1cc(C)c(C(C)NC(=O)Nc2nnc(C)s2)cc1OC (configuration not stated) | -7.26% | 9.98%
